Reference: PubChem BioAssay (Tox21)
Unmarked numbers belong to inactive results. Results filed as inconclusive are left out. Calls of active or inactive are those of the source. Calls come from the whole dose curve.

These compounds were tested against Acetylcholinesterase (Homo sapiens) (UniProt P22303) (assay: Acetylcholinesterase (AChE) small molecule antagonists: fluorescence cell-based qHTS assay (AID 1347398; note: nearly all actives have a fitted effect of over 50% in size)). Details: SH-SY5Y cells; Potency: AChE activity; outcome: AChE activity; series mostly up to 115 µM; activity change, negative = inhibition: at the top concentration.
Sequence of Acetylcholinesterase (Homo sapiens) (P22303 whole entry, looked up): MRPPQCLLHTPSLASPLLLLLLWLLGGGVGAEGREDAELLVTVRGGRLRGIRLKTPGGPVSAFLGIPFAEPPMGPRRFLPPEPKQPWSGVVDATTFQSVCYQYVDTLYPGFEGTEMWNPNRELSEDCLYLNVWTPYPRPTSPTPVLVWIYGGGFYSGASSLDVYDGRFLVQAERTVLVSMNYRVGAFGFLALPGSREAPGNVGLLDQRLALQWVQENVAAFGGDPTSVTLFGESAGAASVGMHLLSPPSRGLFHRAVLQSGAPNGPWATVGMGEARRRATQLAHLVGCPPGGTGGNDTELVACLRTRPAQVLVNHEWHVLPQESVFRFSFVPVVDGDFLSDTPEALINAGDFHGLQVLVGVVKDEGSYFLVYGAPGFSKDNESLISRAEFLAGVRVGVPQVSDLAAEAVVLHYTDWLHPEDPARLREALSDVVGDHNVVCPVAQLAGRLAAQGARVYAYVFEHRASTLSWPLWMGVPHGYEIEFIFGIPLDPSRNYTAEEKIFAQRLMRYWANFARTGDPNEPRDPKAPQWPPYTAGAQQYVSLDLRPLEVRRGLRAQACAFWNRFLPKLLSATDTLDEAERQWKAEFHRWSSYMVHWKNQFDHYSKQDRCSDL
Procedure, shortened: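 Human SH-SY5Y cells were plated overnight at 37 C, exposed to compound for 30 min at 37 C, 5% CO2, then given acetylthiocholine plus Thiolite Green for 40 min at room temperature; thiocholine fluorescence (Ex/Em 490/520 nm) reports endogenous AChE activity.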
% is set by controls: 0 for no effect and ±100 for the full control effect.

Which Potency does the source give for `CCCCOCCOC(=O)c1ccccc1C(=O)OCCOCCCC` here?
Its Potency is “inactive”.

For `CC(=O)c1ccc2ccc3ccccc3c2c1`, which “activity change, negative = inhibition” value is on record?
Its value is -15.3%.

How did the Potency turn out when `CCCCCCCCCCO` was run?
The Potency was “inactive”.

Which “activity change, negative = inhibition” value does the source give for `CCOc1nc2cccc(C(=O)O)c2n1Cc1ccc(-c2ccccc2-c2nn[nH]n2)cc1` here?
Its value is 41.1% [at 53.7 µM].

How did the “activity change, negative = inhibition” value turn out when `CCCCC(C)C(=O)O` (stereo not given) was run?
The value was 4.56%.

Which “activity change, negative = inhibition” value does the source give for `Cc1cc(CCC(=O)OCCOCCOCCOC(=O)CCc2cc(C)c(O)c(C(C)(C)C)c2)cc(C(C)(C)C)c1O` here?
Its value is 1.9%.

With `C1CCCNCC1` as the compound, how does the Potency read?
The Potency was “inactive”.

With `F[B-](F)(F)F` as the compound, how does the Potency read?
Its Potency is “inactive”.

For `OCCN(CCO)CCN(CCO)CCO`, which “activity change, negative = inhibition” value is on record?
The value was 1.96%.

How did the “activity change, negative = inhibition” value turn out when `Cc1ccc2c(ccc3ccccc32)c1` was run?
Its value is -3.41%.

For `CCCCCCCCCCCCS`, which Potency is on record?
The Potency was “inactive”.

For `CCCCOC(=O)c1ccc(N)cc1`, which Potency is on record?
The Potency was “inactive”.

With `N[C@@H](Cc1c[nH]c2ccccc12)C(=O)O` as the compound, how does the Potency read?
Its Potency is “inactive”.

Which Potency does the source give for `CCCCCCCO` here?
The Potency was “inactive”.

`COc1ccc(OC)c(NC(=O)CC(C)=O)c1` was tested. Which “activity change, negative = inhibition” value did it give?
The value was -8.18%.

With `C=CC(=O)OCCOC(=O)CCC(=O)O` as the compound, how does the “activity change, negative = inhibition” value read?
Its value is 2.49%.

Which “activity change, negative = inhibition” value does the source give for `O=C(O)CCSSCCC(=O)O` here?
The value was 1.56%.

With `OCC1(CO)COCOC1` as the compound, how does the “activity change, negative = inhibition” value read?
Its value is 0.0326%.

Which “activity change, negative = inhibition” value does the source give for `O=C(O)CNC(=O)c1ccccc1` here?
The value was 5.65% [at 53.7 µM].

How did the “activity change, negative = inhibition” value turn out when `CCN(Cc1cccnc1)C(=O)c1cccc(Cl)c1[C@]1(C)C(=O)N(Cc2ccc(OC)cc2OC)c2ccc(Cl)cc21` was run?
Its value is 2.15%.

How did the “activity change, negative = inhibition” value turn out when `CC(=O)Nc1ccc(/C=N/NC(N)=S)cc1` was run?
The value was 1.8% [at 53.7 µM].

For `CCOB(OCC)OCC`, which “activity change, negative = inhibition” value is on record?
The value was 2.16%.

For `CCOc1cc(OCC)c(C(C)=O)cc1OCC`, which “activity change, negative = inhibition” value is on record?
The value was -12.5%.

For `COCCOCCOCCOC`, which “activity change, negative = inhibition” value is on record?
The value was 7.86%.

`CCCCCCCCO` was tested. Which Potency did it give?
Its Potency is “inactive”.

For `Cc1cc(C(C)(C)C)c(O)c(C)c1CC1=NCCN1`, which “activity change, negative = inhibition” value is on record?
The value was 10% [at 53.7 µM].

How did the “activity change, negative = inhibition” value turn out when `Nc1cc(S(=O)(=O)O)ccc1O` was run?
The value was -0.101%.

How did the “activity change, negative = inhibition” value turn out when `COc1cc(C(=O)N2CCCCCCC2)cc(OC)c1OC` was run?
Its value is 2.31% [at 53.7 µM].

For `CC(=O)c1ccccc1O`, which “activity change, negative = inhibition” value is on record?
Its value is 4.14%.

For `CC(=O)OCCCc1ccccc1`, which “activity change, negative = inhibition” value is on record?
Its value is -0.355%.

`Nc1cc(=O)[nH]c(N)n1` was tested. Which “activity change, negative = inhibition” value did it give?
Its value is 4.62% [at 53.7 µM].

With `O=C(O)C[C@H](O)C[C@H](O)/C=C/c1c(C2CC2)nc2ccccc2c1-c1ccc(F)cc1` as the compound, how does the activity change, negative = inhibition read?
Its activity change, negative = inhibition is 8.09% [at 23.8 µM].

With `CCCCOCCO` as the compound, how does the Potency read?
Its Potency is “inactive”.

Which “activity change, negative = inhibition” value does the source give for `CCCCc1nc(Cl)c(CO)n1Cc1ccc(-c2ccccc2-c2nn[nH]n2)cc1` here?
The value was -0.119% [at 53.7 µM].

For `COc1ccc2cc1Oc1cc3c(cc1OC)CC[N+](C)(C)[C@H]3Cc1ccc(cc1)Oc1c(OC)c(OC)cc3c1[C@@H](C2)[N+](C)(C)CC3`, which “activity change, negative = inhibition” value is on record?
The value was -13.1% [at 53.7 µM].

How did the Potency turn out when `c1ccc2ccccc2c1` was run?
The Potency was “inactive”.

For `CCOCCOCCO`, which Potency is on record?
Its Potency is “inactive”.

For `CCC(=O)/C=C/C1C(C)=CCCC1(C)C` (stereo not given), which Potency is on record?
The Potency was “inactive”.

How did the “activity change, negative = inhibition” value turn out when `CNS(=O)(=O)CCc1ccc2[nH]cc(C3CCN(C)CC3)c2c1` was run?
The value was 1.25% [at 53.7 µM].

For `CCn1cc(C(=O)O)c(=O)c2cc(F)c(N3CCNCC3)cc21`, which “activity change, negative = inhibition” value is on record?
The value was -1.22% [at 53.7 µM].

The compounds below were run against Acetylcholinesterase (Homo sapiens) (UniProt P22303) (assay: Acetylcholinesterase (AChE) small molecule antagonists: enzyme-based qHTS assay with human liver microsomes (AID 1347399; note: nearly all actives have a fitted effect of over 60% in size)). Details: Potency: qHTS inhibition; outcome: qHTS inhibition; series mostly up to 115 µM; activity change, negative = inhibition: at the top concentration.
Procedure, shortened: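 Recombinant human AChE (50 mU/mL in the enzyme mix) and human liver microsomes (0.25 mg/mL final) were preincubated with compound and NADPH (0.25 mg/mL final) for 30 min at 37 C. Acetylthiocholine/DTNB was then added; thiocholine was read colorimetrically after 10 min at room temperature.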

For `CCCCOCCOC(=O)c1ccccc1C(=O)OCCOCCCC`, which Potency is on record?
The Potency was “inactive”.

`CC(=O)c1ccc2ccc3ccccc3c2c1` was tested. Which “activity change, negative = inhibition” value did it give?
Its value is -4.37%.

With `CCCCCCCCCCO` as the compound, how does the Potency read?
The Potency was “inactive”.

How did the “activity change, negative = inhibition” value turn out when `CCOc1nc2cccc(C(=O)O)c2n1Cc1ccc(-c2ccccc2-c2nn[nH]n2)cc1` was run?
The value was -0.738% [at 53 µM].

Which “activity change, negative = inhibition” value does the source give for `CCCCC(C)C(=O)O` (stereo not given) here?
Its value is -0.869%.

With `Cc1cc(CCC(=O)OCCOCCOCCOC(=O)CCc2cc(C)c(O)c(C(C)(C)C)c2)cc(C(C)(C)C)c1O` as the compound, how does the “activity change, negative = inhibition” value read?
Its value is 0.0764%.

For `C1CCCNCC1`, which Potency is on record?
The Potency was “inactive”.

Which Potency does the source give for `F[B-](F)(F)F` here?
The Potency was “inactive”.

With `OCCN(CCO)CCN(CCO)CCO` as the compound, how does the “activity change, negative = inhibition” value read?
The value was 0.61%.

With `Cc1ccc2c(ccc3ccccc32)c1` as the compound, how does the “activity change, negative = inhibition” value read?
Its value is -0.686%.

`CCCCCCCCCCCCS` was tested. Which Potency did it give?
Its Potency is “inactive”.

Which Potency does the source give for `CCCCOC(=O)c1ccc(N)cc1` here?
Its Potency is “inactive”.

For `N[C@@H](Cc1c[nH]c2ccccc12)C(=O)O`, which Potency is on record?
Its Potency is “inactive”.

Which Potency does the source give for `CCCCCCCO` here?
Its Potency is “inactive”.

With `COc1ccc(OC)c(NC(=O)CC(C)=O)c1` as the compound, how does the “activity change, negative = inhibition” value read?
The value was 4.88%.

With `C=CC(=O)OCCOC(=O)CCC(=O)O` as the compound, how does the “activity change, negative = inhibition” value read?
Its value is -0.911%.

For `O=C(O)CCSSCCC(=O)O`, which “activity change, negative = inhibition” value is on record?
The value was -1.17%.

`OCC1(CO)COCOC1` was tested. Which “activity change, negative = inhibition” value did it give?
The value was 0.458%.

Which “activity change, negative = inhibition” value does the source give for `O=C(O)CNC(=O)c1ccccc1` here?
Its value is -2.19% [at 53 µM].

Which “activity change, negative = inhibition” value does the source give for `CCN(Cc1cccnc1)C(=O)c1cccc(Cl)c1[C@]1(C)C(=O)N(Cc2ccc(OC)cc2OC)c2ccc(Cl)cc21` here?
Its value is 3.15%.

For `CC(=O)Nc1ccc(/C=N/NC(N)=S)cc1`, which “activity change, negative = inhibition” value is on record?
Its value is -2.02% [at 53 µM].

With `CCOB(OCC)OCC` as the compound, how does the “activity change, negative = inhibition” value read?
The value was -0.162%.

Which “activity change, negative = inhibition” value does the source give for `CCOc1cc(OCC)c(C(C)=O)cc1OCC` here?
The value was -3.23%.

For `COCCOCCOCCOC`, which “activity change, negative = inhibition” value is on record?
Its value is 0%.

How did the Potency turn out when `CCCCCCCCO` was run?
The Potency was “inactive”.

With `Cc1cc(C(C)(C)C)c(O)c(C)c1CC1=NCCN1` as the compound, how does the “activity change, negative = inhibition” value read?
Its value is -1.56% [at 53 µM].

Which “activity change, negative = inhibition” value does the source give for `Nc1cc(S(=O)(=O)O)ccc1O` here?
Its value is -1.89%.

With `COc1cc(C(=O)N2CCCCCCC2)cc(OC)c1OC` as the compound, how does the “activity change, negative = inhibition” value read?
Its value is -0.147% [at 53 µM].

With `CC(=O)c1ccccc1O` as the compound, how does the “activity change, negative = inhibition” value read?
Its value is -0.548%.

Which “activity change, negative = inhibition” value does the source give for `CC(=O)OCCCc1ccccc1` here?
The value was 0.373%.

With `Nc1cc(=O)[nH]c(N)n1` as the compound, how does the “activity change, negative = inhibition” value read?
The value was -1.81% [at 53 µM].

For `O=C(O)C[C@H](O)C[C@H](O)/C=C/c1c(C2CC2)nc2ccccc2c1-c1ccc(F)cc1`, which activity change, negative = inhibition is on record?
Its activity change, negative = inhibition is -1.12% [at 23.6 µM].

With `CCCCOCCO` as the compound, how does the Potency read?
Its Potency is “inactive”.

Which “activity change, negative = inhibition” value does the source give for `CCCCc1nc(Cl)c(CO)n1Cc1ccc(-c2ccccc2-c2nn[nH]n2)cc1` here?
Its value is -0.967% [at 53 µM].

With `COc1ccc2cc1Oc1cc3c(cc1OC)CC[N+](C)(C)[C@H]3Cc1ccc(cc1)Oc1c(OC)c(OC)cc3c1[C@@H](C2)[N+](C)(C)CC3` as the compound, how does the “activity change, negative = inhibition” value read?
Its value is 0.295% [at 53 µM].

`c1ccc2ccccc2c1` was tested. Which Potency did it give?
The Potency was “inactive”.

Which Potency does the source give for `CCOCCOCCO` here?
Its Potency is “inactive”.

`CCC(=O)/C=C/C1C(C)=CCCC1(C)C` (stereo not given) was tested. Which Potency did it give?
The Potency was “inactive”.

How did the “activity change, negative = inhibition” value turn out when `CNS(=O)(=O)CCc1ccc2[nH]cc(C3CCN(C)CC3)c2c1` was run?
Its value is -0.669% [at 53 µM].

`CCn1cc(C(=O)O)c(=O)c2cc(F)c(N3CCNCC3)cc21` was tested. Which “activity change, negative = inhibition” value did it give?
Its value is 0.336% [at 53 µM].
